Reference: PubChem BioAssay (NCATS)
Records with an inconclusive call do not appear. Calls of active or inactive are those of the source. Calls follow the shape of the dose curve; as a rule, active = well fitted cell-killing curve with a large enough effect; inconclusive = small, poorly fitted or top-dose-only effect, or effect the other way; inactive = flat fitted curve, though single readings scatter.

Experiments:
Test in all cases: Primary qHTS to identify gynecologic anti-cancer compounds using libraries of approved drugs and bioactive compounds (AID 1345084); also: nearly all actives have a fitted effect of over 55% in size
C33A = conditions: Gynecologic cancer cell panel viability, ATPlite luminescence, 48 h; series mostly up to 57.5 µM
Method in brief: (§1)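 Five-point cytotoxicity, 48 h drug exposure at 37 C, 5% CO2, on cells seeded 16 h beforehand. ATP content read by ATPlite luminescence.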

CAOV3 = conditions: Gynecologic cancer cell panel viability, ATPlite luminescence, 48 h; series mostly up to 57.5 µM
Method in brief: as §1

CASKI = conditions: Gynecologic cancer cell panel viability, ATPlite luminescence, 48 h; series mostly up to 57.5 µM
Method in brief: as §1

Es-2 = conditions: Gynecologic cancer cell panel viability, ATPlite luminescence, 48 h; series mostly up to 57.5 µM
Method in brief: as §1

HeLa = conditions: Gynecologic cancer cell panel viability, ATPlite luminescence, 48 h; series mostly up to 57.5 µM
Method in brief: as §1

Hek293T = conditions: Gynecologic cancer cell panel viability, ATPlite luminescence, 48 h, control line for the selectivity index; series mostly up to 57.5 µM
Method in brief: as §1

JEG-3 = conditions: Gynecologic cancer cell panel viability, ATPlite luminescence, 48 h; series mostly up to 57.5 µM
Method in brief: as §1

OV90 = conditions: Gynecologic cancer cell panel viability, ATPlite luminescence, 48 h; series mostly up to 57.5 µM
Method in brief: as §1

PA-1 = conditions: Gynecologic cancer cell panel viability, ATPlite luminescence, 48 h; series mostly up to 57.5 µM
Method in brief: as §1

SKOV3 = conditions: Gynecologic cancer cell panel viability, ATPlite luminescence, 48 h; series mostly up to 57.5 µM
Method in brief: as §1

Tov-21-G = conditions: Gynecologic cancer cell panel viability, ATPlite luminescence, 48 h; series mostly up to 57.5 µM
Method in brief: as §1

Tov112D = conditions: Gynecologic cancer cell panel viability, ATPlite luminescence, 48 h; series mostly up to 57.5 µM
Method in brief: as §1

Measured: Potency

O=C(O)Cc1ccc2oc(-c3ccc(NC(=O)/C=C/c4ccc(Br)cc4)c(F)c3)nc2c1
inactive: C33A | CAOV3 | CASKI | Es-2 | HeLa | Hek293T | JEG-3 | OV90 | PA-1 | SKOV3 | Tov-21-G | Tov112D

COC(=O)[C@@H](O)[C@H]1[C@@]2(C)CC3(O)[C@@H](C(=O)[C@H]2O)[C@]24O[C@]25CC(=O)O[C@@H](c2ccoc2)[C@]5(C)CCC4[C@]13C (stereo partly specified)
inactive: C33A | CAOV3 | CASKI | Es-2 | HeLa | Hek293T | JEG-3 | OV90 | PA-1 | SKOV3 | Tov-21-G | Tov112D

C/C1=C\CC[C@]2(C)O[C@@H]2[C@H](O)[C@H](C(C)C)[C@H](OC(=O)/C=C/c2ccccc2)C1
inactive: C33A | CAOV3 | CASKI | Es-2 | HeLa | Hek293T | JEG-3 | OV90 | PA-1 | SKOV3 | Tov-21-G | Tov112D

C[C@H](Nc1ncnc2nc[nH]c12)c1cc2ccc(F)cc2nc1-c1ccccn1
inactive: C33A | CAOV3 | CASKI | Es-2 | HeLa | Hek293T | JEG-3 | OV90 | PA-1 | SKOV3 | Tov-21-G | Tov112D

Oc1ccc2nc(CN3CCC(Cc4ccccc4F)CC3)[nH]c2c1
inactive: C33A | CAOV3 | CASKI | Es-2 | HeLa | Hek293T | JEG-3 | OV90 | PA-1 | SKOV3 | Tov-21-G | Tov112D

COc1cc(N)c(Cl)cc1C(=O)NC[C@@H]1CCN2CCC[C@@H]12
inactive: C33A | CAOV3 | CASKI | Es-2 | HeLa | Hek293T | JEG-3 | OV90 | PA-1 | SKOV3 | Tov-21-G | Tov112D

CO[C@H]1/C=C\O[C@@]2(C)Oc3c(C)c(O)c4c(O)c(c5c(nc6cc(C)ccn65)c4c3C2=O)NC(=O)/C(C)=C\C=C/[C@H](C)[C@H](O)[C@@H](C)[C@@H](O)[C@@H](C)[C@H](OC(C)=O)[C@@H]1C
inactive: C33A | CAOV3 | CASKI | Es-2 | HeLa | Hek293T | JEG-3 | OV90 | PA-1 | SKOV3 | Tov-21-G | Tov112D

COCCOc1ccc(N2CCN(CCn3ncc4c3nc(N)n3nc(-c5ccco5)nc43)CC2)cc1
inactive: C33A | CAOV3 | CASKI | Es-2 | HeLa | Hek293T | JEG-3 | OV90 | PA-1 | SKOV3 | Tov-21-G | Tov112D

CC(C)(C)NCCCNC(=O)c1cccc(Br)c1
inactive: C33A | CAOV3 | CASKI | Es-2 | HeLa | Hek293T | JEG-3 | OV90 | PA-1 | SKOV3 | Tov-21-G | Tov112D

O=C1CC2(CCCC2)[C@H](O)C(=O)N1CCCCN1CCN(c2ncccn2)CC1
inactive: C33A | CAOV3 | CASKI | Es-2 | HeLa | Hek293T | JEG-3 | OV90 | PA-1 | SKOV3 | Tov-21-G | Tov112D

COC(=O)CCC(=O)OC[C@]1(C)CCC[C@@]2(C)C3CC[C@]4(C)C=CC3(CCC12)C4 (stereo partly specified)
inactive: C33A | CAOV3 | CASKI | Es-2 | HeLa | Hek293T | JEG-3 | OV90 | PA-1 | SKOV3 | Tov-21-G | Tov112D

O=C(Nc1ccc(S(=O)(=O)Nc2nccs2)cc1)C(c1ccccc1)c1ccccc1
inactive: C33A | CAOV3 | CASKI | Es-2 | HeLa | Hek293T | JEG-3 | OV90 | PA-1 | SKOV3 | Tov-21-G | Tov112D

CC(=O)O[C@H]1CC[C@H](C)[C@@]2(C)[C@H](OC(C)=O)c3c(C)coc3C(=O)[C@H]12
inactive: C33A | CAOV3 | CASKI | Es-2 | HeLa | Hek293T | JEG-3 | OV90 | PA-1 | SKOV3 | Tov-21-G | Tov112D
